# FAS TE block: blocks the thioesterase domain of human fatty acid synthase. recombinant FAS-TE, OMFH fluorogenic substrate, fluorescence endpoint. inhibition, % at 15 µM. actives 0.67% (n = 360,000);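 active = compounds whose normalised, plate-corrected inhibition of enzyme fluorescence in the single-dose primary screen is 50% or more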;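 note: 0% = DMSO with enzyme and 100% = substrate without enzyme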
# NR3A LBD binder: NR3A (human) ligand-binding domain modulation. NR3A LBD differential scanning fluorimetry, Tm shift; 0% = protein alone, 100% = glycine-bound protein. Tm shift relative to glycine control, % at 25 µM. actives 2.5% (n = 340,000);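 active = melting temperature shift of at least 10% of the positive control shift, at one fixed dose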
# Myeloid diff MLP: compounds promoting myeloid differentiation. ER-HoxA9 myeloid progenitors, lysozyme-GFP differentiation, flow cytometry. calls only at 10 µM. actives 1% (n = 360,000);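 active = normalized GFP-positive differentiation at or above the plate's own cutoff, the solvent-only control mean plus 3 SD; inconclusive = no clear call, values can overlap the other calls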;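 note: cells exposed to compound for four days before flow analysis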
# MPTP block: inhibitors of mitochondrial permeability transition pore; isolated mouse mitochondria, Ca2+ swelling absorbance, 30 min; inhibition, % at 10 µM; actives 1.4% (n = 360,000); AID 602449;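 active = inhibition of 50% or more, scaled per plate between neutral and stimulator controls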;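 note: 0% = DMSO wells given calcium and 100% = 1 mM EGTA wells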
# rCAG RNA binder: r(CAG) repeat RNA binding; AID 651821; actives 1.3% (n = 370,000); TO-PRO-1 dye displacement fluorescence; inhibition, % at 3 µM;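 active = inhibition above the plate cutoff, the mean of all test compounds on that plate plus 3 SD, cut at about 35% in these data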;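 note: 0% = DMSO alone and 100% = 100 µM mitoxantrone as full dye displacement; higher means more dye released from RNA so lower well fluorescence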
# FAS-TE conf: confirmation of human fatty acid synthase thioesterase inhibitors | shares compounds with FAS TE block | recombinant FAS-TE, OMFH fluorogenic substrate, fluorescence | actives 45% (n = 2,300) | inhibition, % at 15 µM;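 active = compounds inhibiting the enzyme by at least 50% at 15 µM in any one of the replicates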;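 note: 0% = enzyme with DMSO only and 100% = wells lacking enzyme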
# MPTP counter: membrane potential counter-screen of mitochondrial pore inhibitors; shares compounds with MPTP block; isolated mitochondria, Rhodamine 123 fluorescence; inhibition, % at 10 µM; actives 78% (n = 5,000); AID 624504; in the data active = inhibition above about 22%;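 note: 0% = DMSO vehicle and 100% = positive control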
# * = called active by the depositor; i = inactive; ? = inconclusive; nt = no result shown; + = active, no number. In the library only some 5.7% were active in any assay of this set; here they are far more common.
SMILES,FAS TE block,NR3A LBD binder,Myeloid diff MLP,MPTP block,rCAG RNA binder,FAS-TE conf,others
CC(=O)N1CCN(Cc2ccc(Cl)nc2)CC1,-7,2,i,1,1,nt,
O=P(/C=C1\OCc2ccccc21)(Oc1ccccc1)Oc1ccccc1,nt,nt,i,0,0,nt,
N#Cc1ccc2nc(-c3ccc(CN4CCC(n5c(=O)[nH]c6ccccc65)CC4)cc3)c(-c3ccccc3)nc2c1,93*,nt,i,0,15,7,
CSc1ccc(NC(=O)C2(C)CCN2C(=O)C2(c3ccccc3)CC2)cc1 (stereo not drawn),14,nt,i,1,0,nt,
CCCCCN1C(=O)c2cc(OC)ccc2[C@@]2(C(=O)OCC)Cc3cc(OC)ccc3[C@@H]12,52*,nt,i,-2,3,40,
Fc1ccc2nc(-c3ccc(CN4CCC(n5nnc6ccccc65)CC4)cc3)c(-c3ccccc3)nc2c1,nt,nt,nt,nt,11,nt,
O=c1[nH]c2ccccc2n1C1CCN(C(c2cccc3ccccc23)c2nnnn2-c2ccc3c(c2)OCCO3)CC1 (stereo not drawn),72*,nt,i,0,13,14,
COc1ccc(-c2nn(CCC#N)cc2C(=O)Nc2ccc(C(C)=O)cc2)cc1[N+](=O)[O-],85*,-9,i,0,8,91*,
O=C1NCN(c2ccccc2)C12CCN(C(c1cccc3ccccc13)c1nnnn1C1CCCCC1)CC2 (stereo not drawn),23,nt,i,0,7,nt,
N#CC(C#N)=C(C#N)c1ccc(Nc2ccccc2)cc1,48,-7,i,118*,5,nt,MPTP counter=61*
CC(NC(=O)OCc1ccccc1)[P+](=O)O (stereo not drawn),nt,nt,nt,nt,2,nt,
O=C1NC(=O)C(=Cc2c(Cl)cccc2Cl)C(=O)N1,-6,-2,i,2,1,nt,
CCOC(=O)[C@]12Cc3ccc(C)cc3[C@H]1N(C1CCCCC1)C(=O)c1cc(OC)ccc12,77*,nt,?,-5,3,28*,
CCCCCCCC(=O)NC(Oc1ccccc1[N+](=O)[O-])C(Cl)(Cl)Cl (stereo not drawn),32,-8,i,70*,-4,nt,MPTP counter=59*
CS(=O)(=O)N1Cc2ccccc2-n2nncc2C1,-8,-3,i,-1,0,nt,
CCOC(=O)[C@]12Cc3cc(C)ccc3[C@H]1N(CCC(=O)OC)C(=O)c1ccccc12,42,nt,i,-3,1,nt,
O=c1[nH]c2ccccc2n1C1CCN(C(CCc2ccccc2)c2nnnn2C2CCCCC2)CC1 (stereo not drawn),55*,nt,i,2,4,19,
O=C(NCc1cccnc1)Nc1ccc([N+](=O)[O-])cc1,3,-5,i,66*,-2,nt,MPTP counter=96*
O=P1(Oc2ccccc2)OCCCS1 (stereo not drawn),-8,1,i,2,-4,nt,
O=C1NCN(c2ccccc2)C12CCN(C(c1cccc3ccccc13)c1nnnn1C1CCCC1)CC2 (stereo not drawn),77*,nt,i,2,8,19,
CCOc1cc(C)cc2oc(=O)c3c(c12)CCCC3,1,1,i,-1,2,nt,
Clc1cc(Cl)cc(CN2Cc3ccccc3-n3nncc3C2)c1,nt,nt,nt,nt,-2,nt,
C/C(CC(c1ccccc1)c1c(O)c2ccccc2oc1=O)=N\Nc1ccc([N+](=O)[O-])cc1[N+](=O)[O-] (stereo not drawn),18,8,i,90*,9,nt,MPTP counter=77*
Nc1ccc(CC(N)c2csc(Nc3ncccn3)n2)cc1 (stereo not drawn),-9,nt,i,1,5,nt,
CCOC(=O)[C@]12Cc3c(cc(OC)c(OC)c3OC)[C@H]1N(C1CCCCC1)C(=O)c1ccccc12,81*,nt,nt,-3,-1,62*,
SMILES,FAS TE block,NR3A LBD binder,Myeloid diff MLP,MPTP block,rCAG RNA binder,FAS-TE conf,others
CCOC(=O)[C@]12Cc3ccc(C)cc3[C@H]1N(C1CCCCC1)C(=O)c1ccccc12,80*,nt,?,-2,2,24*,
C[C@]12CCC3[C@@H](CC[C@@H]4C[C@H](O)CC[C@]34C)[C@@H]1CCC2=O (stereo partly drawn),0,-1,i,1,-3,nt,
Cc1cc(O)c2c3c(c(=O)oc2c1)CCC(C)C3 (stereo not drawn),-1,3,i,57*,10,nt,MPTP counter=89*
O=C1NCN(c2ccccc2)C12CCN(C(c1ccnc3ccccc13)c1nnnn1-c1ccc3c(c1)OCCO3)CC2 (stereo not drawn),14,nt,i,0,8,nt,
CSc1ncc(/C=C2/C(=O)NC(=O)N(C)C2=O)cn1,-5,0,i,-1,1,nt,
Cc1[nH]c2ccc(O)cc2c1CCN,-6,0,i,-2,3,nt,
OCC12CO[C@@H]3c4ccccc4[C@H](OC1)N32 (stereo partly drawn),-7,-1,i,-2,0,nt,
CCOC(=O)[C@]12Cc3cc(C)ccc3[C@H]1N(C1CCCCC1)C(=O)c1ccccc12,82*,nt,?,0,4,33*,
CCOC(=O)c1cccc(C2=C(CNC(=O)c3nccs3)[C@H]3CC[C@@H](C2)N3Cc2ccccc2)c1,5,nt,i,0,-1,nt,
Oc1ccc(O)c2c1C1(Cl)C(Cl)=C(Cl)C2(Cl)C1(Cl)Cl,51*,-9,i,3,11,50*,
O=c1[nH]c2ccccc2n1C1CCN(C(c2cc3ccccc3o2)c2nnnn2-c2ccc3c(c2)OCCO3)CC1 (stereo not drawn),66*,nt,i,-1,9,13,
CCN1/C(=C/C=C/C2=[N+](CC)c3ccccc3C2(C)C)C(C)(C)c2ccccc21,-138,nt,?,+,-76,nt,MPTP counter=92*
CCOC(=O)[C@]12Cc3cc(Cl)ccc3[C@H]1N(C1CCCCC1)C(=O)c1cc(OC)ccc12,84*,nt,i,-5,5,39*,
COc1ccc(C(c2nnnn2-c2ccc3c(c2)OCCO3)N2CCC3(CC2)C(=O)NCN3c2ccccc2)cc1 (stereo not drawn),63*,nt,i,1,10,-2,
CCCCn1c(O)c(/C(CC)=N/N2CCCCC2c2cccnc2)c(=O)[nH]c1=S (stereo not drawn),5,-9,i,0,-1,nt,
O=C(NCCN1CCC2(CC1)C(=O)NCN2c1ccccc1)c1ccc(F)cc1,nt,nt,nt,nt,-3,nt,
